The text below walks through data of PubChem BioAssay (NCATS).

The target in test [1] is Cellular tumor antigen p53 (Homo sapiens) (UniProt P04637). Description: Primary qHTS for small molecule compounds that upregulate eGFP-tagged delta133p53alpha (in N-terminal) cells. (AID 2060322).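 For activation: cells pre-induced with doxycycline then dosed without doxycycline; series mostly up to about 56 µM; 0% = DMSO vehicle and 100% = reference activator.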 Note: nearly all actives have a fitted effect of over 75% in size. Note: potency is the fitted concentration of half-maximal effect. The conditions noted are these: NCI-H358 eGFP-delta133p53alpha fluorescence, 24 h; activation: active compounds read high. Put shortly: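 NCI-H358 cells pre-induced 24 h with 10 ng/ml doxycycline for eGFP-delta133p53alpha, plated dox-free and exposed 24 h at 37C to titrated compounds. Fixed, Hoechst-stained; gated GFP peak intensity by laser scanning cytometry, normalized to DMSO (0%) and 57.5 uM 5-azacytidine (100%).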

Test [2] concerns the target Aldehyde dehydrogenase, mitochondrial (Homo sapiens) (UniProt P05091). Description: qHTS for Inhibitors of the Aldehyde Dehydrogenase Family (ALDH2) Primary screen (AID 2061308).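 Note: plate controls were vehicle for no effect and reference inhibitor for full effect; nearly all actives have a fitted effect of over 55% in size.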
The target in test [3] is Retinaldehyde dehydrogenase 3 (Homo sapiens) (UniProt P47895). Description: qHTS for Inhibitors of the Aldehyde Dehydrogenase Family (ALDH1A3) Primary screen (AID 2061315).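 Note: plate controls were DMSO vehicle for no effect and reference inhibitor for full effect.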
A short description of test [4]: BET inhibitor-based combinations targeting novel dependencies in MECOM-rearranged (r) AML: OCI-AML3 cell line (AID 2202232). Note: nearly all actives have a fitted effect of over 35% in size. Note: potency is the fitted concentration of half-maximal effect. The conditions noted are these: Potency: OCI-AML3 viability. Put shortly:
(§1)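 500 cells/well; 11-pt dose curve; 48 h, standard incubator; CellTiter-Glo luminescence after 15 min RT; DMSO/empty-well normalization; AUC plus Z-AUC (mean-centered within each line).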

The nature of test [5]: BET inhibitor-based combinations targeting novel dependencies in MECOM-rearranged (r) AML: MV-4-11 cell line (AID 2202233). Note: nearly all actives have a fitted effect of over 45% in size. Note: potency is the fitted concentration of half-maximal effect. Put shortly:
(§2)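 Cells were plated at 500 per well and exposed to each drug across an 11-point dose range for 48 hr at standard incubator conditions. Viability was read by CellTiter-Glo luminescence, and activity was expressed as AUC and per-cell-line Z-transformed AUC.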

Test [6] can be described thus: BET inhibitor-based combinations targeting novel dependencies in MECOM-rearranged (r) AML: UCSD-AML1 cell line (AID 2202235). Note: nearly all actives have a fitted effect of over 40% in size. Note: potency is the fitted concentration of half-maximal effect. In outline:
as §2

Test [7] is described as follows: BET inhibitor-based combinations targeting novel dependencies in MECOM-rearranged (r) AML: SET-2 cell line (AID 2202231).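 Note: plate controls were DMSO treated cells for no effect and wells without cells for full effect; nearly all actives have a fitted effect of over 35% in size.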 The conditions noted are these: SET-2 AML cells viability, CellTiter-Glo luminescence, 48 h; viability: active compounds read low, series mostly up to about 46 µM. Put shortly:
as §1

Test [8] is described as follows: BET inhibitor-based combinations targeting novel dependencies in MECOM-rearranged (r) AML: AML-191 cell line (AID 2202236; note: nearly all actives have a fitted effect of over 35% in size; note: potency is the fitted concentration of half-maximal effect). Put shortly:
as §1

Test [9] is described as follows: BET inhibitor-based combinations targeting novel dependencies in MECOM-rearranged (r) AML: HNT-34 cell line (AID 2202234). Note: nearly all actives have a fitted effect of over 35% in size. Note: potency is the fitted concentration of half-maximal effect. In outline:
as §2

Test [10] can be described thus: BET inhibitor-based combinations targeting novel dependencies in MECOM-rearranged (r) AML: AML-194 cell line (AID 2202237; note: nearly all actives have a fitted effect of over 40% in size; note: potency is the fitted concentration of half-maximal effect). In outline: as §1

Each structure is given as a SMILES string. Several values for one entry are separate records, joined by “and”; a condition that tells them apart may be missing. Equal values may be shown once. Inconclusive results are not listed. Activity calls are given as the source filed them. Calls come from the whole dose curve; as a rule, active = well fitted curve in the direction sought with a large enough effect; inconclusive = small, poorly fitted or top-dose-only effect, or another doubt; inactive = no such curve, though single readings can be large; an effect the other way counts as inactive or inconclusive.

Cellular tumor antigen p53 (Homo sapiens), sequence (P04637 whole entry, looked up): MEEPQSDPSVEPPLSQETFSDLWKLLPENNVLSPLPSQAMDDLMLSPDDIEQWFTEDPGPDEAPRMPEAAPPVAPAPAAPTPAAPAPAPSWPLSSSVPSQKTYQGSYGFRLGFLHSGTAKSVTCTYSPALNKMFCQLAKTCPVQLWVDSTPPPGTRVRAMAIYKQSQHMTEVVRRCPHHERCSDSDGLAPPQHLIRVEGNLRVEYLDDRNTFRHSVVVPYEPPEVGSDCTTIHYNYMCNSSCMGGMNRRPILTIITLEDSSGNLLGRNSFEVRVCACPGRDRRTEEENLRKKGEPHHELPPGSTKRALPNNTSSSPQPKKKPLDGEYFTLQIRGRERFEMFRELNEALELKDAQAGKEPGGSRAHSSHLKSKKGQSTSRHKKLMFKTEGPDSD

On to `COc1cc(N2CCC(N3CCN(C)CC3)CC2)ccc1Nc1ncc(Cl)c(Nc2ccccc2P(C)(C)=O)n1`, for which the Potency in [1] was 3.01 µM (active); in test [4], 0.742 µM (active); in test [5] it was 0.0186 µM (active); in [6] it was 0.742 µM (active). Besides, the Potency result in test [2] and in test [3] was “inactive” in each case.
Regarding `CN(C)c1ccc(C2Nc3ccc4ccccc4c3C3=C2C(=O)CC(C)(C)C3)cc1Br` (stereo not drawn), the activation in test [1] is 5.76% (inactive) and 26.3% (inactive). Moreover, the Potency result in [2], in test [3], in test [6] and in test [8] was “inactive” each time. Besides, in test [7], the viability was 107% (inactive).
For `CS(=O)(=O)CCNCc1ccc(-c2ccc3ncnc(Nc4ccc(OCc5cccc(F)c5)c(Cl)c4)c3c2)o1`, the Potency was 26.9 µM (active) in test [1]; 23.5 µM (active) in test [4]; 18.6 µM (active) in test [5]; 3.72 µM (active) in test [9]; 26.3 µM (active) in test [8]. The Potency entry in test [2], in test [3] and in [6] was “inactive” in each case.
Turning to `COc1ccc(Cl)c(Nc2ncnc3cc(OCC4CCN(C)CC4)c(OC)cc23)c1`, the Potency in [1] was 6.01 µM (active); in test [4], 29.5 µM (active); in test [5], 5.9 µM (active); in [9] it was 0.742 µM (active); in test [8], 23.5 µM (active). Besides, the Potency result in [2], in test [3] and in test [6] was “inactive” each time.
For `C1Cc2[nH]nc(-c3nn[nH]n3)c2C1`, the activation in [1] is 0.623% (inactive) and -10.5% (inactive). Moreover, the Potency result in test [2], in test [3], in test [4], in [5], in test [9] and in test [6] was “inactive” each time. The Potency result in [8] and in test [10] was “inactive” throughout.
For the compound `CNC(=O)c1cc(Oc2ccc(NC(=O)Nc3ccc(Cl)c(C(F)(F)F)c3)c(F)c2)ccn1`, the activation in test [1] was 8.41% (inactive). Moreover, the Potency result in test [2] and in test [3] was “inactive” each time. Besides, the Potency in test [4] was 2.63 µM (active); in test [5], 0.59 µM (active); in test [9] it was 10.5 µM (active); in test [8], 9.34 µM (active).
Consider `CC(C)[C@@H](CS(=O)(=O)C(C)C)N1C(=O)[C@@](C)(CC(=O)O)C[C@H](c2cccc(Cl)c2)[C@H]1c1ccc(Cl)cc1`, for which the activation in test [1] was 0.955% (inactive) and -3.88% (inactive). Besides, the Potency result in test [2] and in test [3] was “inactive” in each case. Also, the Potency in test [4] is 2.35 µM (active); in [5], 1.86 µM (active); in test [9], 1.66 µM (active); in test [6], 1.86 µM (active); in test [8], 2.35 µM (active); in test [10], 2.35 µM (active).
Take `NC(=O)c1c(OCc2c(F)cc(Br)cc2F)nsc1NC(=O)NCCCCN1CCCC1`: the activation in [1] was 9.77% (inactive). Besides, the Potency entry in [2] and in test [3] was “inactive” throughout. The Potency in [4] is 20.9 µM (active); in test [5], 20.9 µM (active); in [9], 23.5 µM (active); in [8], 26.3 µM (active); in test [10] it was 26.3 µM (active).
With `O=C(NCC(=O)N1CCCC1)Nc1ccc2cnccc2c1`, in test [1], the activation was 7.14% (inactive). The Potency result in test [2], in test [3], in test [6], in [8] and in test [10] was “inactive” throughout. Also, the viability in test [7] is 109% (inactive).
Regarding `CCS(=O)(=O)c1cccc(-c2cc(C(=O)NC3CCN(C)CC3)c(C)c3[nH]c4ncc(C)cc4c23)c1`, the Potency in [1] was 12.2 µM (active) and 5.88 µM (active); in [4], 1.48 µM (active); in test [5], 0.0934 µM (active); in test [9] it was 0.235 µM (active); in test [6], 0.934 µM (active); in [8], 3.72 µM (active). Also, the Potency in [10] is 2.63 µM (active). Further, the Potency entry in test [2] and in test [3] was “inactive” each time.
On to `COCCOc1ccc2c(c1)ncn2-c1ccc2cccc(N3CCC(N)CC3)c2n1`, for which the Potency was 16.9 µM (active) in test [1]; 9.34 µM (active) in [4]; 0.0186 µM (active) in [5]; 7.42 µM (active) in [9]; 5.25 µM (active) in test [6]; 2.09 µM (active) in test [8]. For the same compound, the Potency in test [10] is 2.35 µM (active). The Potency result in test [2] and in test [3] was “inactive” throughout.
Consider `Nc1nccc(Oc2ccc(NC(=O)c3c[nH]cc(-c4ccc(F)cc4)c3=O)cc2F)c1Cl`, for which the Potency in test [1] was 43.2 µM (active) and 30.1 µM (active); in test [4], 20.9 µM (active); in test [5] it was 0.0372 µM (active); in [9] it was 18.6 µM (active); in test [8], 9.34 µM (active). Besides, the Potency entry in [2] and in test [3] was “inactive” throughout.
As to `Cc1cc(Nc2cc(N3CCN(C)CC3)nc(/C=C/c3ccccc3)n2)n[nH]1`, the Potency in test [1] is 30.1 µM (active); in test [4], 8.33 µM (active); in [5], 0.132 µM (active); in test [9] it was 0.525 µM (active); in test [6] it was 2.95 µM (active); in test [8], 2.09 µM (active). The Potency entry in test [2] and in test [3] was “inactive” in each case.
Turning to `Cc1ccc(Nc2nccc(N(C)c3ccc4c(C)n(C)nc4c3)n2)cc1S(N)(=O)=O`, the activation in test [1] was 13% (inactive) and -7.12% (inactive) and -16.1% (inactive). Besides, the Potency entry in test [2] and in test [3] was “inactive” in each case. The Potency in test [4] was 16.6 µM (active); in test [5], 5.25 µM (active); in [9], 6.61 µM (active); in test [6], 18.6 µM (active); in [8], 18.6 µM (active); in test [10], 18.6 µM (active).
As to `Cc1ccc(-c2ccc3c(ccc4sc5c(c43)NC[C@@H](C)NC5=O)n2)cn1`, the activation in test [1] is 8.04% (inactive). Besides, the Potency entry in test [2] and in [3] was “inactive” each time. The Potency in test [4] is 18.6 µM (active); in test [5], 20.9 µM (active); in test [9] it was 26.3 µM (active); in test [8], 26.3 µM (active); in test [10] it was 26.3 µM (active).
